For 25 molecules, inhibition results are on record in PubChem BioAssay AID1907 (The Scripps Research Institute Molecular Screening Center, 2009).

The structures appear in SMILES notation. The whole screen tested about 1,900 compounds, of which about 1,200 (63%) were called active. The set was probably picked from earlier hits. A selection follows. Values without a mark were called inactive. Rule as the data show it: active = inhibition above about 22%; inactive = the rest.

A short description of the test: cytotoxic compounds in IEC-6 epithelial cells, confirmation, cytotoxicity control, cell-based, luminescence (AID 1907).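 Also: 0% = vehicle and 100% = reference cytotoxic drug.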 The conditions noted are these: IEC-6 rat intestinal epithelial viability, at 5 µM, active compounds read high.
As usually defined, the inhibition is the drop in the measured response relative to a control, in per cent. With `Cn1cccc1/C=N/NC(=O)CNc1cccc2ccccc12`, the inhibition was 36.1% (active).

In the case of `Cc1cccc(NS(=O)(=O)c2ccc(-c3cnc(C4CC4)o3)cc2)c1`, the inhibition was 53% (active).

On to `COc1ccc2c(c1OC)C(=O)OC2Nc1nc(-c2ccccc2)cs1` (stereo not given), for which the inhibition was 25% (active).

Turning to `COc1ccc(Nc2cc(C)nc(-n3nc(C)cc3C)n2)cc1`, the inhibition is 54.9% (active).

As to `COc1cc(NS(=O)(=O)c2ccc3ccccc3c2)c2ncccc2c1`, the inhibition is 63.1% (active).

On to `CCCOC(=O)c1[nH]c2c(c1C)C(=O)CC(c1cccs1)C2` (stereo not given), for which the inhibition was 57.1% (active).

With `CC[n+]1cc(C)ccc1/C=C/c1ccc(N(C)C)cc1`, the inhibition is 19.6%.

For `O=C(Nc1ccccc1Cl)/C(Cl)=C(\Cl)S(=O)c1ccccc1` (stereo not given), the inhibition is 78.4% (active).

With `CCOC(=O)CSC1=C(C#N)C(c2sccc2C)CC(=O)N1` (stereo not given), the inhibition was 51.2% (active).

As to `Cc1cccc(/C=N/NC(=O)CNc2cccc3ccccc23)n1`, the inhibition is 26.7% (active).

On to `CCOc1ccccc1N1CCN(C(=O)c2ccc3[nH]c(C)c(C)c3c2)CC1`, for which the inhibition is 29% (active).

Take `CCOc1cc(/C=C/c2nc3ccccc3c(=O)[nH]2)cc(Br)c1OC`: the inhibition was 50.8% (active).

As to `C/C(=N\NC(=O)c1ccoc1C)c1ccccc1O`, the inhibition was 31.9% (active).

On to `CCOc1ccccc1NC(=O)Cn1nnc(C(=O)NCc2cccs2)c1N`, for which the inhibition was 56.9% (active).

For the molecule `O=c1cc(-c2ccccc2)[nH]c2cc(F)ccc12`, the inhibition is 53.6% (active).

Turning to `COc1ccc(Nc2cc(=O)oc3ccccc23)cc1`, the inhibition is 49.1% (active).

With `Cc1cccc(NC(=O)c2ccc([N+](=O)[O-])o2)c1`, the inhibition is 20%.

With `COc1ccccc1N1CCN(C(=O)c2cc(=O)c3cc(C)cc(C)c3o2)CC1`, the inhibition was 60% (active).

Consider `Cc1cc(C(=O)OCC(=O)NCc2ccco2)c(C)n1-c1ccccc1`, for which the inhibition was 55.2% (active).

Take `CC(C)OC(=O)CN1C(=O)C(=O)c2ccccc21`: the inhibition was 9.06%.

Take `CCCC1=Nc2cc(C(=O)NCc3ccco3)ccc2Sc2ccccc21`: the inhibition is 58.2% (active).

Regarding `COc1ccc(NC(=O)/C(Cl)=C(/Cl)S(=O)Cc2ccc(C)cc2)cn1` (stereo not given), the inhibition was 89% (active).

Regarding `CCOc1cc(C(=O)N2CCc3cc(OC)c(OC)cc3C2)ccc1OC(F)F`, the inhibition was 60.2% (active).

For the molecule `CCOC(=O)/C=C/C(=O)OCC(=O)NC(c1ccccc1)c1ccccc1`, the inhibition was 43.9% (active).

Consider `Cc1ccc(Nc2nc(N3CCOCC3)nc(N3CCOCC3)n2)cc1Cl`, for which the inhibition is 63.1% (active).
